SMILES strings stand for the structures. This is part of a sample that, as a whole, favours compounds with a hit. Of some 79,000 tested, about 15% had one in any assay. A number with no mark means an inactive call. Calls of active or inactive are those of the source. Rule as the data show it: active = growth inhibition above about 70%; inactive = the rest.

The first experiment in a line: NCI Yeast Anticancer Drug Screen. Data for the mgt1 strain (AID 153). The following applies: S. cerevisiae mgt1 mutant growth inhibition; at 1.2 µM; active compounds read high. In outline:
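Strain: mgt1 yeast, one of a set carrying defined DNA damage repair or cell cycle control alterations. Compound-treated growth compared with vehicle.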
As to `C/C(=N\NC(=S)SCc1ccccc1)c1ccccn1`, the growth inhibition is 13%.

With `CC[C@@]1(O)C(=O)OCc2c1cc1n(c2=O)Cc2cc3c(N)cccc3nc2-1`, the growth inhibition was 4%.

Regarding `CN(C)c1ccc(Sc2ccc3nc(N)nc(N)c3c2)cc1`, the growth inhibition was -5%.

Regarding `CC(=O)OCCOCNC(=S)N/N=C(\C)c1cnccn1`, the growth inhibition is 8%.

Take `COc1ccc(C2c3cc4c(cc3OC(C)(O)C2C)OCO4)c(OC)c1` (stereo not drawn): the growth inhibition is -5%.

For `COc1cc(C2SCC(=O)N2c2ccc(-c3ccc(-n4c(-c5ccccc5)nc5ccccc5c4=O)cc3)cc2)cc(OC)c1OC` (stereo not drawn), the growth inhibition is -1%.

Turning to `COc1ccc(Br)c(C(=O)Sc2nnnn2-c2cccc(Cl)c2)c1`, the growth inhibition is -10%.

`O=C(NNc1ccnc2cc(Cl)ccc12)/C(=C\c1ccccc1Cl)NC(=O)c1ccccc1`: the growth inhibition was 2%.

In the case of `CSC(=S)Nc1cccc(C)n1`, the growth inhibition was -52%.

In the case of `O=C(/C=C\c1ccc(Cl)cc1Cl)c1cccs1`, the growth inhibition is -4%.

Take `COc1ccc(-c2cn(-c3ccc(I)cc3)c3ncnc(N)c23)cc1`: the growth inhibition was -6%.

Regarding `CN(C)c1ccc(C(C#N)=C(C#N)C#N)cc1`, the growth inhibition was -3%.

On to `COc1cc(/C=C2\CCc3ccccc3C2=O)cc(OC)c1OC`, for which the growth inhibition was -9%.

In the case of `CC(C)/C(Cl)=N\OC(=O)Nc1cccc(Cl)c1`, the growth inhibition was -1%.

For `CC1(C)[C@@H]2CC[C@]1(C)[C@H](OC(=O)CSC#N)C2`, the growth inhibition was 1%.

`NNC(=O)CCc1ccc2ccc3ccccc3c2c1`: the growth inhibition is -2%.

Turning to `COc1ccc(/C(C)=N/OC(=O)c2c(-c3ccccc3Cl)noc2C)cc1CN1CCOCC1`, the growth inhibition is -3%.

For the molecule `C=CC(C)(O)CCC1C(=C)C(O)CC2C(C)(C)CCCC12C` (stereo not drawn), the growth inhibition was -4%.

Turning to `S=C(Nc1ccc(Cl)c(Cl)c1)SCc1ccc2c(c1)OCO2`, the growth inhibition was -2%.

`COc1cc(C2C3=C(COC3=O)Oc3cc4c(cc32)OCO4)ccc1O` (stereo not drawn): the growth inhibition was -1%.

With `S=C(Nc1ccc(Cl)cc1)SC1CCCCC1`, the growth inhibition was 16%.

As for `Nc1nc(-c2cccnc2)cc(-c2cc(-c3cccnc3)nc(N)n2)n1`, the growth inhibition is 2%.

Regarding `COC1=CC(=O)C2C(C1=O)C(c1ccc(Cl)cc1)[C@@H]2C` (stereo partly drawn), the growth inhibition was 21%.

Turning to `c1ccc(-c2nc3cccnc3s2)cc1`, the growth inhibition is 1%.

Regarding `O=[N+]([O-])c1cc(CCl)ccc1CCl`, the growth inhibition was 4%.

For the molecule `COc1ccc(/C=C2\SC(=S)N(/C=C/c3nc4ccccc4[nH]c3=O)C2=O)cc1OC`, the growth inhibition is -1%.

For the molecule `CCCN(CCC)CC(O)c1cc(-c2ccc(Cl)cc2)nc2c(C)c(Cl)ccc12` (stereo not drawn), the growth inhibition is -2%.

Take `O=C(Nc1ccccc1)OCCc1ccc(Cl)c(Cl)c1`: the growth inhibition was -4%.

Turning to `CC(O)C(O)C(O)C(/C=N\Nc1ccccc1)=N/Nc1ccccc1` (stereo not drawn), the growth inhibition is 6%.

Take `C#CCCCc1ccccc1`: the growth inhibition was -19%.

For `CC(=O)Cc1ccc[cH-]1.[Fe+2].c1cc[cH-]c1`, the growth inhibition is 8%.

Turning to `Cc1cc(I)ccc1N`, the growth inhibition was 36%.

As to `FC(F)(F)c1cc(NC(=S)N2c3ccccc3-n3cccc3C2c2cccnc2)cc(C(F)(F)F)c1` (stereo not drawn), the growth inhibition was -10%.

`CC(C)(CN1CCCCC1)C(=O)CC(SCCS(=O)(=O)O)c1ccc(Br)cc1` (stereo not drawn): the growth inhibition was -1%.

Take `C[Si](C)(C)CNC(=O)OCc1ccccc1`: the growth inhibition was 7%.

As for `CC(C(=O)N1C(=O)N(C(=O)[C@H](C)C(O)c2ccccc2)[C@H](c2ccccc2)[C@H]1c1ccccc1)[C@@H](O)c1ccccc1` (stereo partly drawn), the growth inhibition was -6%.

Regarding `Oc1cccc2c(Cl)ccnc12`, the growth inhibition is 41%.

With `O=C1C=CC(=C(c2ccccc2)c2ccccc2)c2ccccc21`, the growth inhibition is 0%.

Take `S=C(S)NN1CCOCC1`: the growth inhibition was 52%.

The experiment is the same for the next values; noted with them: S. cerevisiae mgt1 mutant growth inhibition; at 3.7 µM; active compounds read high.
On to `C/C(=N\NC(=S)SCc1ccccc1)c1ccccn1`, for which the growth inhibition was 24%.

In the case of `CC[C@@]1(O)C(=O)OCc2c1cc1n(c2=O)Cc2cc3c(N)cccc3nc2-1`, the growth inhibition was -3%.

For the molecule `CN(C)c1ccc(Sc2ccc3nc(N)nc(N)c3c2)cc1`, the growth inhibition was 2%.

As for `CC(=O)OCCOCNC(=S)N/N=C(\C)c1cnccn1`, the growth inhibition is 9%.

For `COc1ccc(C2c3cc4c(cc3OC(C)(O)C2C)OCO4)c(OC)c1` (stereo not drawn), the growth inhibition was -6%.

For `COc1cc(C2SCC(=O)N2c2ccc(-c3ccc(-n4c(-c5ccccc5)nc5ccccc5c4=O)cc3)cc2)cc(OC)c1OC` (stereo not drawn), the growth inhibition is 0%.

Turning to `COc1ccc(Br)c(C(=O)Sc2nnnn2-c2cccc(Cl)c2)c1`, the growth inhibition was 11%.

For the molecule `O=C(NNc1ccnc2cc(Cl)ccc12)/C(=C\c1ccccc1Cl)NC(=O)c1ccccc1`, the growth inhibition is 23%.

`CSC(=S)Nc1cccc(C)n1`: the growth inhibition is -29%.

Take `O=C(/C=C\c1ccc(Cl)cc1Cl)c1cccs1`: the growth inhibition was -6%.

`COc1ccc(-c2cn(-c3ccc(I)cc3)c3ncnc(N)c23)cc1`: the growth inhibition was -8%.

As to `CN(C)c1ccc(C(C#N)=C(C#N)C#N)cc1`, the growth inhibition was -2%.

As for `COc1cc(/C=C2\CCc3ccccc3C2=O)cc(OC)c1OC`, the growth inhibition is -14%.

Turning to `CC(C)/C(Cl)=N\OC(=O)Nc1cccc(Cl)c1`, the growth inhibition was -3%.

For the molecule `CC1(C)[C@@H]2CC[C@]1(C)[C@H](OC(=O)CSC#N)C2`, the growth inhibition was 2%.

Consider `NNC(=O)CCc1ccc2ccc3ccccc3c2c1`, for which the growth inhibition was -3%.

For the molecule `COc1ccc(/C(C)=N/OC(=O)c2c(-c3ccccc3Cl)noc2C)cc1CN1CCOCC1`, the growth inhibition is -5%.

As for `C=CC(C)(O)CCC1C(=C)C(O)CC2C(C)(C)CCCC12C` (stereo not drawn), the growth inhibition was -16%.

Turning to `S=C(Nc1ccc(Cl)c(Cl)c1)SCc1ccc2c(c1)OCO2`, the growth inhibition is 15%.

Consider `COc1cc(C2C3=C(COC3=O)Oc3cc4c(cc32)OCO4)ccc1O` (stereo not drawn), for which the growth inhibition was 1%.

For the molecule `S=C(Nc1ccc(Cl)cc1)SC1CCCCC1`, the growth inhibition was 40%.

As to `Nc1nc(-c2cccnc2)cc(-c2cc(-c3cccnc3)nc(N)n2)n1`, the growth inhibition was 2%.

Consider `COC1=CC(=O)C2C(C1=O)C(c1ccc(Cl)cc1)[C@@H]2C` (stereo partly drawn), for which the growth inhibition is 30%.

As for `c1ccc(-c2nc3cccnc3s2)cc1`, the growth inhibition was -2%.

On to `O=[N+]([O-])c1cc(CCl)ccc1CCl`, for which the growth inhibition was 2%.

On to `COc1ccc(/C=C2\SC(=S)N(/C=C/c3nc4ccccc4[nH]c3=O)C2=O)cc1OC`, for which the growth inhibition is 3%.

`CCCN(CCC)CC(O)c1cc(-c2ccc(Cl)cc2)nc2c(C)c(Cl)ccc12` (stereo not drawn): the growth inhibition was -3%.

Take `O=C(Nc1ccccc1)OCCc1ccc(Cl)c(Cl)c1`: the growth inhibition is -4%.

With `CC(O)C(O)C(O)C(/C=N\Nc1ccccc1)=N/Nc1ccccc1` (stereo not drawn), the growth inhibition is 9%.

In the case of `C#CCCCc1ccccc1`, the growth inhibition is -14%.

Consider `CC(=O)Cc1ccc[cH-]1.[Fe+2].c1cc[cH-]c1`, for which the growth inhibition was 11%.

Turning to `Cc1cc(I)ccc1N`, the growth inhibition was 5%.

In the case of `FC(F)(F)c1cc(NC(=S)N2c3ccccc3-n3cccc3C2c2cccnc2)cc(C(F)(F)F)c1` (stereo not drawn), the growth inhibition is -5%.

As to `CC(C)(CN1CCCCC1)C(=O)CC(SCCS(=O)(=O)O)c1ccc(Br)cc1` (stereo not drawn), the growth inhibition is 0%.

As to `C[Si](C)(C)CNC(=O)OCc1ccccc1`, the growth inhibition is 5%.

Turning to `CC(C(=O)N1C(=O)N(C(=O)[C@H](C)C(O)c2ccccc2)[C@H](c2ccccc2)[C@H]1c1ccccc1)[C@@H](O)c1ccccc1` (stereo partly drawn), the growth inhibition was -9%.

Take `Oc1cccc2c(Cl)ccnc12`: the growth inhibition is 99% (active).

Regarding `O=C1C=CC(=C(c2ccccc2)c2ccccc2)c2ccccc21`, the growth inhibition is 0%.

Take `S=C(S)NN1CCOCC1`: the growth inhibition was 39%.

The values are drawn from PubChem BioAssay (NCI).
